Here are results for one sequence from paper PMC7862700, “An all-to-all approach to the identification of sequence-specific readers for epigenetic DNA modifications on cytosine”.

Holding throughout (test): DAPPL (digital affinity profiling via proximity ligation, sequencing); 10 mM Tris-HCl pH 7.5, 50 mM NaCl, 1 mM DTT, 4% glycerol, room temperature, 30 min; GST-TFs on glutathione beads, 16-mer random dsDNA library, 0.1% formaldehyde crosslink after washing; high values mean tight binding
For assay [1], the target named is T1, FEV (Homo sapiens, UniProt Q99581 1-238).
T1 sequence: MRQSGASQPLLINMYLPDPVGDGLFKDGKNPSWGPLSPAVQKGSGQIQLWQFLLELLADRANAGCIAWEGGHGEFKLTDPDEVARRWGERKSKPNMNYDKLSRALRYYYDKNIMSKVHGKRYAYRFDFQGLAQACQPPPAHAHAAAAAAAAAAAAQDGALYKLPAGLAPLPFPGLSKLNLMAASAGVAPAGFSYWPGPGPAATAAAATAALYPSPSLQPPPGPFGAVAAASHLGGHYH
The note with it: protein: recombinant; tags: N-terminal GST; dsDNA, one strand shown. The procedure, abridged:
(§1)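 Human transcription factors were made in yeast as GST fusions, captured on glutathione beads and barcoded with DNA. With a tag-only sample included, the pool was incubated with 200 nmole of a random double-stranded 16-mer DNA library in Tris/NaCl/DTT/glycerol buffer at room temperature for 30 min, then crosslinked with 0.1% formaldehyde after washing, ligated by proximity, amplified and sequenced. For binding signal, each hexamer's read frequency for a factor is divided by its frequency for the tag-only sample.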

For assay [2], the target named is ETV5 (Homo sapiens, UniProt P41161 1-510). The note with it: protein: recombinant; tags: N-terminal GST; dsDNA, one strand shown. In short, it runs like this: as §1
ETV5, sequence (P41161 whole entry): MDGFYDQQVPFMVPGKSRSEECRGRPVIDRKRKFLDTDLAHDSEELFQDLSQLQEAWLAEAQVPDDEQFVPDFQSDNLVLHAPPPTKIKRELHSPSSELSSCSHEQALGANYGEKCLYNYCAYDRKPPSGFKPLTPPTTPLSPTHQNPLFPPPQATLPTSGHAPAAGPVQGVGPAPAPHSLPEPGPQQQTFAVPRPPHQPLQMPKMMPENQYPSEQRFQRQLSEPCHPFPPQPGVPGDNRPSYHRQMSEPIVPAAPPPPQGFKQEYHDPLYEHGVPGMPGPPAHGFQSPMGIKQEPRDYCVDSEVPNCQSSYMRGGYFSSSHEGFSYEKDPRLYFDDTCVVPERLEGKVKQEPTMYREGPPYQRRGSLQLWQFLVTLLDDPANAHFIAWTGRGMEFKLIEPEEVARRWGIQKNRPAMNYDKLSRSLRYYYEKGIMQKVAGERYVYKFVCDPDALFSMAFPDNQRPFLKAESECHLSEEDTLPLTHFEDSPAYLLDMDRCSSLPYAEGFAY
Assay [3] deals with HSF1 (Homo sapiens, UniProt Q00613 1-529). Particulars: protein: recombinant; tags: N-terminal GST; chain copies: 3; dsDNA, one strand shown. In short, it runs like this:
as §1

In assay [4] the target is T2, SPIC (Homo sapiens, UniProt Q8N5J4 1-248).
T2 sequence: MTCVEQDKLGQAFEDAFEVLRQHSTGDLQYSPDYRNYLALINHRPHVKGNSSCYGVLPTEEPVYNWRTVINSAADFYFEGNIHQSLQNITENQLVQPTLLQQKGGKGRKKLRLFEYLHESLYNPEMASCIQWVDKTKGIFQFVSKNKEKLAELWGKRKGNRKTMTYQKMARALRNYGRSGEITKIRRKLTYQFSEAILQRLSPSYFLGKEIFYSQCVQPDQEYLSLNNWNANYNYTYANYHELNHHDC
The note with it: protein: recombinant; tags: N-terminal GST; dsDNA, one strand shown. In short, it runs like this: as §1

Assay [5] addresses ELF4 (Homo sapiens, UniProt Q99607 1-663). The note with it: protein: recombinant; tags: N-terminal GST; dsDNA, one strand shown. In short, it runs like this: as §1
The target of assay [6] is T3, ELK4 (Homo sapiens, UniProt P28324-2 1-405).
T3 sequence: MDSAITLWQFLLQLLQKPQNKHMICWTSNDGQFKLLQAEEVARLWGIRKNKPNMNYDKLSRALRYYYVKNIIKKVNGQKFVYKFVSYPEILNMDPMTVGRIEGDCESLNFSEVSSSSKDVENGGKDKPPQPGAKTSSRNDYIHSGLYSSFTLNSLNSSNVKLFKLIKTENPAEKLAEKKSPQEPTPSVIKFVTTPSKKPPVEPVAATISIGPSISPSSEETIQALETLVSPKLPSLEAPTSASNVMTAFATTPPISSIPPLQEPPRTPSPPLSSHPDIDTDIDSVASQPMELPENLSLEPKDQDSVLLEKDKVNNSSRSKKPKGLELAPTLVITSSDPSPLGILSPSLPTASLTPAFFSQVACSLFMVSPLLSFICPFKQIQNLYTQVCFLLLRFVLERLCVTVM
Particulars: protein: recombinant; tags: N-terminal GST; dsDNA, one strand shown. In short, it runs like this:
as §1

Assay [7] has as its target T4, ETV2 (Homo sapiens, UniProt O00321 1-342).
T4 sequence: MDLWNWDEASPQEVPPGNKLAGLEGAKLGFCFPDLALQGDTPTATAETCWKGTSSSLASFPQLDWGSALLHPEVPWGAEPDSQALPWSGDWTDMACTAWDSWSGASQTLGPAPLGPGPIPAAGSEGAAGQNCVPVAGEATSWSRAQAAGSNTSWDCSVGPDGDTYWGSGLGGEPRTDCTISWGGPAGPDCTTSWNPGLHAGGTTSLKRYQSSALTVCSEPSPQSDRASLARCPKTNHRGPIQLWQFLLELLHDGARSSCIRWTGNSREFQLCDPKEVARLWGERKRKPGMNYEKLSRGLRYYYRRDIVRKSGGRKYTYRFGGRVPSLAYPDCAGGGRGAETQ
The note with it: protein: recombinant; tags: N-terminal GST; dsDNA, one strand shown. In short, it runs like this:
as §1

Assay [8] deals with T5, ELF3 (Homo sapiens, UniProt P78545 1-371).
T5 sequence: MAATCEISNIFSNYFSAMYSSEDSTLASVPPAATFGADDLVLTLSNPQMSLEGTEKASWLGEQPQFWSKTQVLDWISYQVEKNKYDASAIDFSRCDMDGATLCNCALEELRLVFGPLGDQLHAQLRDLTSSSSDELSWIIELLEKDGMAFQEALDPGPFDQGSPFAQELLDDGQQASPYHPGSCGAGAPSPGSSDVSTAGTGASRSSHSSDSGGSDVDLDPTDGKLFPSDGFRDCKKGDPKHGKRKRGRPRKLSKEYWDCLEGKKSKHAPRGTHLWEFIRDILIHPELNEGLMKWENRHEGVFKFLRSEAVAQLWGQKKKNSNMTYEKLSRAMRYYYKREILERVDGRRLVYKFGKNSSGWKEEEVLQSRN
Particulars: protein: recombinant; tags: N-terminal GST; dsDNA, one strand shown. The procedure, abridged:
as §1

The target in assay [9] is CRX (Homo sapiens, UniProt O43186 1-299). The note with it: protein: recombinant; tags: N-terminal GST; dsDNA, one strand shown. The procedure, abridged:
as §1

For assay [10], the target named is ETV1 (Homo sapiens, UniProt P50549 1-477). The note with it: protein: recombinant; tags: N-terminal GST; dsDNA, one strand shown. The procedure, abridged: as §1
ETV1, sequence (P50549 whole entry): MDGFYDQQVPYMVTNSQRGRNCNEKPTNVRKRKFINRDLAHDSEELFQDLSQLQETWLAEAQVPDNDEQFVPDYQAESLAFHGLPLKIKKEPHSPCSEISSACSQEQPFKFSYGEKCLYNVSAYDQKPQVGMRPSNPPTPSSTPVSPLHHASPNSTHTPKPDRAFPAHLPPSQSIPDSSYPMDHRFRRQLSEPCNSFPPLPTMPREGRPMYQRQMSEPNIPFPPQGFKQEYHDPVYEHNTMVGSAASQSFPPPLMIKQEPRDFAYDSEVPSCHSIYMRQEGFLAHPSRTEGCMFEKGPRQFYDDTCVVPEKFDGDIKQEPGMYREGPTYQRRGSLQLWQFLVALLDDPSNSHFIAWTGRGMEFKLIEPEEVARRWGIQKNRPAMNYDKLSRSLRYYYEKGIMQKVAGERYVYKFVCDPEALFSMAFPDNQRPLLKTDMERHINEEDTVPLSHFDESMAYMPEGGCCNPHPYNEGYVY
Assay [11] concerns the target T6, ERF (Homo sapiens, UniProt P50548 1-548).
T6 sequence: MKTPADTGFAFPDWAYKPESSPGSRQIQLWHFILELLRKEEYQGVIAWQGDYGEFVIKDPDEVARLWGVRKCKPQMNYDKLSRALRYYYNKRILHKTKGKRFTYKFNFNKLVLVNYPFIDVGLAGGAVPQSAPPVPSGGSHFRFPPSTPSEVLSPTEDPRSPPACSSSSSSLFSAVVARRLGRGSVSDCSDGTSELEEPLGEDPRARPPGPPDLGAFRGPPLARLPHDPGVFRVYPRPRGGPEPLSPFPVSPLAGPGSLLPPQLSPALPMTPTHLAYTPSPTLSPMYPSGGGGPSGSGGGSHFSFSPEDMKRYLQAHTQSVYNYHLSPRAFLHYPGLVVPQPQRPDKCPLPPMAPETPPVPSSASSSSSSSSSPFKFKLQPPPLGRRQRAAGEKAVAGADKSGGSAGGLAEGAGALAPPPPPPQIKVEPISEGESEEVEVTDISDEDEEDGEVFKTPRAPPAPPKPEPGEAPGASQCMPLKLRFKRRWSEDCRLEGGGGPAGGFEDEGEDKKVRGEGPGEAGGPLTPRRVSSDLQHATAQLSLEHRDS
The note with it: protein: recombinant; tags: N-terminal GST; dsDNA, one strand shown. The procedure, abridged:
as §1

The target in assay [12] is T7, ETV3L (Homo sapiens, UniProt Q6ZN32 1-361).
T7 sequence: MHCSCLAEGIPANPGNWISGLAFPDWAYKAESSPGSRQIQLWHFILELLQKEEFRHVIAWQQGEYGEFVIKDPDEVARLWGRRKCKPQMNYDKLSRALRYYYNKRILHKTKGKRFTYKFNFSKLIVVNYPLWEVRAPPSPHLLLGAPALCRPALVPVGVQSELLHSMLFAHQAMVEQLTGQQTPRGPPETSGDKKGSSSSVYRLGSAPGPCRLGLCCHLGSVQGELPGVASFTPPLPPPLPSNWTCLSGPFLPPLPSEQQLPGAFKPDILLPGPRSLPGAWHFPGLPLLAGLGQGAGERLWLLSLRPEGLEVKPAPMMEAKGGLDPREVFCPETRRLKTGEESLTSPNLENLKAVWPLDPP
Particulars: protein: recombinant; tags: N-terminal GST; dsDNA, one strand shown. The procedure, abridged:
as §1

Assay [13] addresses T8, ETS2 (Homo sapiens, UniProt P15036 1-469).
T8 sequence: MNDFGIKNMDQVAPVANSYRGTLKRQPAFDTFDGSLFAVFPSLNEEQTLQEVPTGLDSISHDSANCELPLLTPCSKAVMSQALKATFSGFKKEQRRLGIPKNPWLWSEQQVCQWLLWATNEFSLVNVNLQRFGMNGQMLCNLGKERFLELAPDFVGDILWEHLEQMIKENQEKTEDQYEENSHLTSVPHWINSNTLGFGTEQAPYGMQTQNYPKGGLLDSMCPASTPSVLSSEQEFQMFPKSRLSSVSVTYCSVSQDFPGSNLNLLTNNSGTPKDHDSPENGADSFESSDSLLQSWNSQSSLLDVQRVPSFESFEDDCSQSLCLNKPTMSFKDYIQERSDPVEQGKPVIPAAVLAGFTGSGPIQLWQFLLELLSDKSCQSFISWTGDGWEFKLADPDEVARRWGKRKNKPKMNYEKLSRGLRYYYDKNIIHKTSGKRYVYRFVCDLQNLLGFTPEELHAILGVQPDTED
The note with it: protein: recombinant; tags: N-terminal GST; dsDNA, one strand shown. In short, it runs like this: as §1

The target in assay [14] is T9, SPDEF (Homo sapiens, UniProt O95238 1-335).
T9 sequence: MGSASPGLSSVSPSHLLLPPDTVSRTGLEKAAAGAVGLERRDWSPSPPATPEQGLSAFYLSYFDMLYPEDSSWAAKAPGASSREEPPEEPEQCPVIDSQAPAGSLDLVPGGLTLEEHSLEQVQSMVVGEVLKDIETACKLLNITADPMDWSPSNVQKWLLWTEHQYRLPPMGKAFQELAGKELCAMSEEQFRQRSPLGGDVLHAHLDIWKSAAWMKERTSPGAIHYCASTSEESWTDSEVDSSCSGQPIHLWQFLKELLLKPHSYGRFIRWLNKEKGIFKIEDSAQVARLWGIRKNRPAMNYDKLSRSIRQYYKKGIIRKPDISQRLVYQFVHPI
Particulars: protein: recombinant; tags: N-terminal GST; dsDNA, one strand shown. In short, it runs like this: as §1

The target of assay [15] is T10, ETV7 (Homo sapiens, UniProt Q9Y603 1-341).
T10 sequence: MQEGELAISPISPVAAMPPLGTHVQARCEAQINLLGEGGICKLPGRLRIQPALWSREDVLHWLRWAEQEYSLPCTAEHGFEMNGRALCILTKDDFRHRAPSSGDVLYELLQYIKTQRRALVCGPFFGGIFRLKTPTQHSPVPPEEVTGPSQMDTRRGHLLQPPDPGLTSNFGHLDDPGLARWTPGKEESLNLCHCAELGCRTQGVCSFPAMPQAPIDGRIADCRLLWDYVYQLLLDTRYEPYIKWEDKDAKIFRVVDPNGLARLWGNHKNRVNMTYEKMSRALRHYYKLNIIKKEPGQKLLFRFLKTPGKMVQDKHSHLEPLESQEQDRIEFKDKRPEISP
Particulars: protein: recombinant; tags: N-terminal GST; dsDNA, one strand shown. The procedure, abridged:
as §1

Assay [16] deals with T11, ELF5 (Homo sapiens, UniProt Q9UKW6-2 1-255).
T11 sequence: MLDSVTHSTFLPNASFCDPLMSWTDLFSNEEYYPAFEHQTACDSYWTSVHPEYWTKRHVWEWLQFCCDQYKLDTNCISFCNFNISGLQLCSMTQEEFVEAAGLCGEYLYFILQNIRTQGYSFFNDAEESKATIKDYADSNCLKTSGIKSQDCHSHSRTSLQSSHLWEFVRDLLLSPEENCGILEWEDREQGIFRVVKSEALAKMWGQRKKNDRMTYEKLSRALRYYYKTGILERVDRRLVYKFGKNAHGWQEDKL
Particulars: protein: recombinant; tags: N-terminal GST; dsDNA, one strand shown. The procedure, abridged:
as §1

The target in assay [17] is T12, ETV3 (Homo sapiens, UniProt P41162-2 1-143).
T12 sequence: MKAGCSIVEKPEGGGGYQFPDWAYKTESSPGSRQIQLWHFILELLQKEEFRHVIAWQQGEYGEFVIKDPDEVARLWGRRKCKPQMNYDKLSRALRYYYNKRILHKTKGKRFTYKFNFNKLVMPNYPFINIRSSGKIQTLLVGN
The note with it: protein: recombinant; tags: N-terminal GST; dsDNA, one strand shown. In short, it runs like this: as §1

For assay [18], the target named is ETV6 (Homo sapiens, UniProt P41212 1-452). Particulars: protein: recombinant; tags: N-terminal GST; dsDNA, one strand shown. In short, it runs like this:
as §1

CRX, sequence (O43186 whole entry): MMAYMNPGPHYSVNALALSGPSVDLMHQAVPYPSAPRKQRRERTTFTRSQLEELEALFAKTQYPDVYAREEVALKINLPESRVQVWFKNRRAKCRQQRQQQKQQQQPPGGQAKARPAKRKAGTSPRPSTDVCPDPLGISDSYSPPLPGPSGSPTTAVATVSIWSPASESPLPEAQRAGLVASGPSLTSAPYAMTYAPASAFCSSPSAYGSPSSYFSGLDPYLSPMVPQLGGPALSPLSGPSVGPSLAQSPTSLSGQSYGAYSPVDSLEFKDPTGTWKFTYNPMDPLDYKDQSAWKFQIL
HSF1, sequence (Q00613 whole entry): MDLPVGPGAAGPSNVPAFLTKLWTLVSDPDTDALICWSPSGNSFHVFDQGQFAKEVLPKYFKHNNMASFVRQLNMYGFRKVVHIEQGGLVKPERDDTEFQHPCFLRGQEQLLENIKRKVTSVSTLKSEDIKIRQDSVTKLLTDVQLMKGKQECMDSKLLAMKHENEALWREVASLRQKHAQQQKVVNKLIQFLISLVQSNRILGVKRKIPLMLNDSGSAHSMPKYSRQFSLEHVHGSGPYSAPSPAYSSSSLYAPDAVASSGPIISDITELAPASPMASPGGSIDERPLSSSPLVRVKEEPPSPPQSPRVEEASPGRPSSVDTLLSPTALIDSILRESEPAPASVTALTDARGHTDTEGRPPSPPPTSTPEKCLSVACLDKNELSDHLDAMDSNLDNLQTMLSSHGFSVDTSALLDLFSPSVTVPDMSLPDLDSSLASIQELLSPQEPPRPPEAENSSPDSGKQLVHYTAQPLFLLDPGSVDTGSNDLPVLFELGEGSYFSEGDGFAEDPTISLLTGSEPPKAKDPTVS
ELF4, sequence (Q99607 whole entry): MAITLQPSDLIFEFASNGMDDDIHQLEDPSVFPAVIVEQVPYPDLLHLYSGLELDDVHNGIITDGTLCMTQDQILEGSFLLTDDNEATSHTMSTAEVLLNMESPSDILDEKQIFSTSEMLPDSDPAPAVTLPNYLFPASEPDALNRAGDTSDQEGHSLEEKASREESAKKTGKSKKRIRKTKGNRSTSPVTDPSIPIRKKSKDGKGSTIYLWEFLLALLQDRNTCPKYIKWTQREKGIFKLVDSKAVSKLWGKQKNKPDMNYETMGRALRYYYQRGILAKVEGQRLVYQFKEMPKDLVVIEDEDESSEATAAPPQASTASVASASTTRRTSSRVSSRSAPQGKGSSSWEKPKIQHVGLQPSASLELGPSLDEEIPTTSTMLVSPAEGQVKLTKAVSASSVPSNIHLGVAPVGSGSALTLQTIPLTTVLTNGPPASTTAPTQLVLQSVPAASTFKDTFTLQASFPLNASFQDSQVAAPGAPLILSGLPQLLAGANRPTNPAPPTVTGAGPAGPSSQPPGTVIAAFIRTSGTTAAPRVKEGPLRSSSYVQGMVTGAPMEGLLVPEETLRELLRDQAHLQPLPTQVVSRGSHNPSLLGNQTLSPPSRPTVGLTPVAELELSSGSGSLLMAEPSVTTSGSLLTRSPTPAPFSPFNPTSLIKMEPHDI
ETV6, sequence (P41212 whole entry): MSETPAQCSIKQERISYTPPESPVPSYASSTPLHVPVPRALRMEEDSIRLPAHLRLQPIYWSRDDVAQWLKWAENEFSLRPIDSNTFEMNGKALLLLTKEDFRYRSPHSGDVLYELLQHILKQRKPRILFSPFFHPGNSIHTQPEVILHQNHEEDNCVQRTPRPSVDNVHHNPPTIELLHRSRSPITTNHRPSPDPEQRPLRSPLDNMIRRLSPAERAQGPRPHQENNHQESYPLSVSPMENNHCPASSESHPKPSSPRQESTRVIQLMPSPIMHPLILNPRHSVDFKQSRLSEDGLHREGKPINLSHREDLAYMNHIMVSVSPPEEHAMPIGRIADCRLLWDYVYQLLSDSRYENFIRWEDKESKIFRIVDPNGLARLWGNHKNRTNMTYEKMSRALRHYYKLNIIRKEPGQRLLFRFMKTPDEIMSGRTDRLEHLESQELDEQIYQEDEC

As to TATTCC, the binding signal in [1] is 1.61 fold enrichment (6-mer frequency, TF over GST control); in [2], 1.72 fold enrichment (6-mer frequency, TF over GST control); in assay [3] it was 2.11 fold enrichment (6-mer frequency, TF over GST control); in [4] it was 1.74 fold enrichment (6-mer frequency, TF over GST control); in assay [5], 1.62 fold enrichment (6-mer frequency, TF over GST control); in assay [6], 1.44 fold enrichment (6-mer frequency, TF over GST control). For the same sequence, the binding signal was 1.68 fold enrichment (6-mer frequency, TF over GST control) in [7]; 1.5 fold enrichment (6-mer frequency, TF over GST control) in assay [8]; 1.77 fold enrichment (6-mer frequency, TF over GST control) in assay [9]; 1.52 fold enrichment (6-mer frequency, TF over GST control) in [10]; 1.49 fold enrichment (6-mer frequency, TF over GST control) in assay [11]; 1.73 fold enrichment (6-mer frequency, TF over GST control) in [12]. The binding signal in assay [13] is 1.58 fold enrichment (6-mer frequency, TF over GST control); in assay [14], 1.83 fold enrichment (6-mer frequency, TF over GST control); in assay [15], 1.66 fold enrichment (6-mer frequency, TF over GST control); in [16], 1.99 fold enrichment (6-mer frequency, TF over GST control); in [17], 1.64 fold enrichment (6-mer frequency, TF over GST control); in assay [18], 1.67 fold enrichment (6-mer frequency, TF over GST control).
